Bioassay records from PubChem BioAssay.
C diff growth: C. difficile growth inhibition | Clostridium difficile clinical isolate growth, OD600, 24 h; stronger effect = lower value | growth activity, negative = inhibition, % at 16 µg/mL (by protocol) | hit rate 0.25% among 86,000;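 active means mean growth activity at or below -80% and every replicate also at or below -80%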;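 further: 0% = DMSO wells and -100% = levofloxacin 16 µg/mL wells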
Numbers without * were called inactive; ! = a repeat was not active. The entries come from a sample that favours hits as a whole.

SMILES	C diff growth
C(=C\c1ccc(C2[C@@H]3CN(Cc4ccc5c(c4)OCO5)C[C@H]2N3)cc1)/c1ccccc1 (some centres not stated)	-99*
C[C@@H]1CN([C@H](C)CO)C(=O)c2cccc(NC(=O)Nc3ccc(F)cc3)c2O[C@H]1CN(C)Cc1ccc(-c2ccccc2)cc1	-2
COc1ccc(S(=O)(=O)N(C)C[C@@H]2Oc3c(NS(=O)(=O)c4ccc(F)cc4)cccc3C(=O)N([C@H](C)CO)C[C@@H]2C)cc1	-8
O=C(c1ccccn1)N1CC2(C1)[C@H](c1ccccc1)[C@H](CO)N2C(=O)C1CCC1	-1
O=S(=O)(c1ccccc1)N1C[C@@H]2N[C@H](C1)C2c1ccc(-c2ccccc2)cc1 (some centres not stated)	56
Cc1cccc(-c2ccc([C@H]3[C@H](CO)N4C(=O)CN(C(=O)c5cccnc5)C[C@@H]34)cc2)c1	1
COc1cccc(S(=O)(=O)N[C@H]2CC[C@H](CCNC(=O)Nc3cc(F)ccc3F)O[C@H]2CO)c1	-5
C[C@H]1CN([C@@H](C)CO)C(=O)c2cccc(NC(=O)Nc3cccc4ccccc34)c2O[C@H]1CN(C)C(=O)Nc1ccc(C(F)(F)F)cc1	94
O=C(C[C@H]1CC[C@@H]2[C@H](COC[C@H](O)CN2C(=O)Nc2ccc(C(F)(F)F)cc2)O1)NCC1CC1	-23
O=C(c1cccc(F)c1)N1CC2(C1)[C@H](c1ccccc1)[C@@H](CO)N2C(=O)C1CCOCC1	1
O=C(Nc1ccccc1Cl)N1[C@@H]2CNC[C@H]1C2c1ccc(/C=C/c2ccccc2)cc1 (some centres not stated)	13
O=C(Nc1cccc(F)c1)N1CCCCN2[C@H](CO)[C@@H](c3ccc(C#Cc4ccccc4)cc3)[C@@H]2C1	-3
CCNC(=O)C[C@@H]1CC[C@@H]2[C@H](COC[C@H](O)CN2C(=O)Nc2ccc(C(F)(F)F)cc2)O1	-97*!
N#Cc1cccc(-c2ccc(C3[C@@H]4CN(C(=O)Nc5ccc(C(F)(F)F)cc5)C[C@H]3N4)cc2)c1 (some centres not stated)	-94*
CS(=O)(=O)N1[C@@H]2c3ccc(-c4ccccc4)c(=O)n3C[C@@H]2[C@@H](CO)[C@@H]1C(=O)NC1CCC1	-2
Cc1noc(C)c1NC(=O)Nc1ccc2c(c1)C(=O)N([C@H](C)CO)C[C@@H](C)[C@H](CN(C)Cc1ccc(Oc3ccccc3)cc1)O2	-4
O=C(C[C@@H]1CC[C@H]2[C@@H](COC[C@@H](O)CN2C(=O)Nc2ccc(Cl)c(Cl)c2)O1)NC1CCC1	-102*!
CO[C@@H]1CN(C)C(=O)c2ccc(NC(=O)Nc3ccccc3)cc2OC[C@H](C)NC[C@@H]1C	-1
COc1cccc(CN2CC3(CCN(C)CC3)c3c(n(C)c4cc(OC)ccc34)[C@@H]2CO)c1	-2
C/C=C/c1ccc(C2[C@@H]3CN(C(=O)Nc4ccc(C(F)(F)F)cc4)C[C@H]2N3)cc1 (some centres not stated)	0
CC(=O)N[C@H]1CC[C@@H](CCNC(=O)Nc2ccc(C(F)(F)F)cc2)O[C@H]1CO	-11
C/C=C/c1ccc(C2[C@@H]3CN(C(=O)c4ccc5c(c4)OCO5)C[C@H]2N3)cc1 (some centres not stated)	-5
COCC#Cc1ccc([C@@H]2[C@H]3CN(Cc4ccccc4F)CCCCN3[C@H]2CO)cc1	2
O=C(c1cccc(F)c1)N1CC2(C1)[C@H](c1ccccc1)[C@H](CO)N2C(=O)C1CC1	-5
C[C@H]1CCCCO[C@@H](CN(C)Cc2ccc(C(F)(F)F)cc2)[C@@H](C)CN([C@@H](C)CO)C(=O)c2cc(N(C)C)ccc2O1	10
SMILES	C diff growth
CC(C)NC(=O)Nc1ccc2c(c1)C(=O)N([C@@H](C)CO)C[C@H](C)[C@@H](CN(C)Cc1ccncc1)OCCCC[C@H](C)O2	0
COc1ccc2c3c(n(C)c2c1)[C@H](CO)N(C(=O)Nc1ccccc1F)CC31CN(C)C1	-11
CO[C@H]1CN(C)C(=O)c2ccc(NC(=O)Nc3cc(Cl)cc(Cl)c3)cc2OC[C@H](C)NC[C@H]1C	-96*
COc1ccc(C#Cc2ccc([C@@H]3[C@@H](CO)N4CCCCN(Cc5ccccc5F)C[C@H]34)cc2)cc1	-97*
COc1ccc2c3c(n(C)c2c1)[C@@H](CO)N(Cc1ccncc1)CC31CCN(C(=O)C2CCCC2)CC1	-5
COc1ccc2c3c([nH]c2c1)[C@H](CO)N(S(=O)(=O)c1cn(C)cn1)CC31CCN(Cc2ccccc2)CC1	-7
COc1ccc(-c2ccc(C3[C@@H]4CN(Cc5cc(OC)cc(OC)c5)C[C@H]3N4)cc2)cc1 (some centres not stated)	-101*!
O=C(C[C@@H]1CC[C@H]2[C@@H](COC[C@@H](O)CN2C(=O)Nc2ccc(C(F)(F)F)cc2)O1)NCC1CCCCC1	-100*!
Fc1cccc(CN2C[C@@H]3N[C@H](C2)C3c2ccc(-c3cncnc3)cc2)c1 (some centres not stated)	-1
C[C@H]1CCCCO[C@@H](CN(C)C(=O)C2CCCCC2)[C@@H](C)CN([C@@H](C)CO)C(=O)c2cc(N(C)C)ccc2O1	-6
COc1ccc(C#Cc2ccc([C@H]3[C@@H](CO)N4CCCCN(C(=O)Nc5cccc(F)c5)C[C@H]34)cc2)cc1	-89*
CC(C)NC(=O)N1CC2(C1)[C@H](c1ccccc1)[C@@H](CO)N2C(=O)c1ccccn1	-2
O=C(Nc1ccc(C(F)(F)F)cc1)N1C[C@@H]2N[C@H](C1)C2c1ccc(-c2cccnc2)cc1 (some centres not stated)	-102*!
Cc1noc(C)c1NC(=O)N(C)C[C@@H]1OCCCC[C@@H](C)Oc2ccc(NC(=O)c3ccncc3)cc2C(=O)N([C@H](C)CO)C[C@H]1C	-1
CNC(=O)C[C@@H]1CC[C@H]2[C@@H](COC[C@@H](O)CN2C(=O)Nc2ccc(Cl)c(Cl)c2)O1	-12
COc1ccc(C#Cc2ccc([C@@H]3[C@H]4CN(C(=O)Nc5cccc(F)c5)CCCCN4[C@H]3CO)cc2)cc1	53
C[C@@H]1CN([C@H](C)CO)C(=O)c2cccc(NC(=O)Nc3ccc(F)cc3)c2O[C@H]1CN(C)Cc1ccc(C(F)(F)F)cc1	7
CO[C@H]1CN(C)C(=O)c2cc(NC(=O)Nc3ccc(Cl)cc3)ccc2OC[C@H](C)NC[C@H]1C	-1
O=C(C[C@@H]1CC[C@@H](NC(=O)Nc2ccccc2F)[C@H](CO)O1)NCc1ccc(-c2ccccc2)cc1	1
O=C(NC1CCC1)[C@@H]1[C@@H](CO)[C@@H]2Cn3c(ccc(-c4ccncc4)c3=O)[C@@H]2N1CCc1ccccc1	0
COc1ccc(CN(C)C[C@@H]2Oc3c(NC(=O)Nc4ccc(C(F)(F)F)cc4)cccc3C(=O)N([C@H](C)CO)C[C@@H]2C)cc1	17
CN(C)CC(=O)N[C@@H]1CC[C@@H](CCNC(=O)Nc2ccc(Cl)cc2)O[C@@H]1CO	5
C[C@H](CO)N1C[C@H](C)[C@@H](CN(C)Cc2ccc(C(F)(F)F)cc2)Oc2c(NC(=O)Nc3ccc(C(F)(F)F)cc3)cccc2C1=O	34
C[C@@H]1CN([C@@H](C)CO)C(=O)Cc2cc(NS(=O)(=O)c3cn(C)cn3)ccc2O[C@@H]1CN(C)S(=O)(=O)c1ccc(F)cc1	-3
O=C(C[C@@H]1CC[C@@H]2[C@H](COC[C@@H](O)CN2C(=O)Nc2ccc(Cl)c(Cl)c2)O1)NCc1ccncc1	-96*!
